Structures can show the parent of a compound that is named as a salt.
Tested on: Ruminococcus gnavus DSM 108212
Assay: growth (OD595) fold change vs plate DMSO controls (fold change (ratio)); higher = more growth
Conditions: incubation time: 27 h, anaerobic, 37 °C
In short: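 The reported measure is growth: the fold change against the median of DMSO controls on the plate. Absorbance at 595 nm from anaerobic 96-well mGAM cultures grown for 27 h at 37 °C was blank-subtracted, corrected for background with 20 µM compound solutions in water, and converted to OD with a calibration factor of 5. Fold changes above 1.5 appear as NA, and values are the mean of 2 biological replicates.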

`CCCCCCC[N+](CC)(CC)CCCCc1ccc(Cl)cc1` [Clofilium tosylate] (20 µM) was tested. Which growth did it give?
Its growth is 1.26.

Which growth does the source give for `N=C(N)NCC1COC2(CCCCC2)O1` (centres undefined) [Guanadrel sulfate] (20 µM) here?
Its growth is 1.16.

With `CCCC(CCC)C(=O)O[C@H]1C[C@H]2CC[C@@H](C1)[N+]2(C)C` [Anisotropine Methylbromide] (20 µM) as the compound, how does the growth read?
The growth was 1.01.

`COc1ccc2c(c1)c(CC(=O)OCC(=O)O)c(C)n2C(=O)c1ccc(Cl)cc1` [Acemetacin] (20 µM) was tested. Which growth did it give?
Its growth is 1.06.

Which growth does the source give for `CN1CCCN=C1/C=C/c1cccc(O)c1` [Oxantel pamoate] (20 µM) here?
Its growth is 0.853.

For `COc1c(O[C@@H]2O[C@H](CO)[C@@H](O)[C@H](O)[C@H]2O)cc2c(c1OC)-c1ccc(SC)c(=O)cc1[C@@H](NC(C)=O)CC2` [Thiocolchicoside] (20 µM), which growth is on record?
Its growth is 0.686.

For `Cc1c(Nc2ncccc2C(=O)O)cccc1C(F)(F)F` [Flunixin meglumine] (20 µM), which growth is on record?
The growth was 1.15.

How did the growth turn out when `C#C[C@]1(OC(C)=O)CC[C@H]2[C@@H]3CCC4=CC(=NO)CC[C@@H]4[C@H]3CC[C@@]21CC` (mixture of isomers) [Norgestimate] (20 µM) was run?
Its growth is 0.991.

Which growth does the source give for `CC12CC3CC(C)(C1)CC(N)(C3)C2` [Memantine hydrochloride] (20 µM) here?
Its growth is 0.997.

`CC(CCc1ccccc1)NCC(O)c1ccc(O)c(C(N)=O)c1` (centres undefined) [Labetalol hydrochloride] (20 µM) was tested. Which growth did it give?
The growth was 0.85.

`CCCCc1oc2ccc(NS(C)(=O)=O)cc2c1C(=O)c1ccc(OCCCN(CCCC)CCCC)cc1` [Dronedarone hydrochloride] (20 µM) was tested. Which growth did it give?
Its growth is 0.895.

For `CCN1CCCC(OC(=O)C(c2ccccc2)c2ccccc2)C1` (centres undefined) [Piperidolate hydrochloride] (20 µM), which growth is on record?
Its growth is 0.893.

`C[C@]1(Cn2ccnn2)[C@H](C(=O)O)N2C(=O)C[C@H]2S1(=O)=O` [Tazobactam] (20 µM) was tested. Which growth did it give?
The growth was 1.05.

Which growth does the source give for `O=C(CCCN1CCN(c2ccccn2)CC1)c1ccc(F)cc1` [Azaperone] (20 µM) here?
The growth was 1.12.

Which growth does the source give for `CC(=O)Nc1c(I)c(NC(C)=O)c(I)c(C(=O)O)c1I` [Diatrizoic acid dihydrate] (20 µM) here?
Its growth is 0.851.

Which growth does the source give for `CN[C@@H]1[C@@H](O)[C@@H](O[C@@H]2[C@@H](O)[C@H](O[C@H]3OC(CN)=CC[C@H]3N)[C@@H](N)C[C@H]2N)OC[C@]1(C)O` [Sisomicin sulfate] (20 µM) here?
Its growth is 0.942.

`CC(CN(C)C)C(C)(O)Cc1ccc(Cl)cc1` (centres undefined) [Clobutinol hydrochloride] (20 µM) was tested. Which growth did it give?
The growth was 1.26.

With `CC(=O)[C@H]1CC[C@H]2[C@@H]3C[C@H](C)C4=CC(=O)CC[C@]4(C)[C@H]3[C@@H](O)C[C@]12C` [Medrysone] (20 µM) as the compound, how does the growth read?
Its growth is 1.03.

`CC(C(=O)O)c1ccc(-c2ccccc2)c(F)c1` (centres undefined) [Flurbiprofen] (20 µM) was tested. Which growth did it give?
Its growth is 1.02.

`CCOC(=O)/C=C(C)/C=C/C=C(C)/C=C/c1c(C)cc(OC)c(C)c1C` [Etretinate] (20 µM) was tested. Which growth did it give?
The growth was 0.927.

For `c1ccc2c(CC3=NCCN3)cccc2c1` [Naphazoline hydrochloride] (20 µM), which growth is on record?
Its growth is 0.57.

For `CCCCC(=O)N(Cc1ccc(-c2ccccc2-c2nnn[nH]2)cc1)[C@H](C(=O)O)C(C)C` [Valsartan] (20 µM), which growth is on record?
Its growth is 1.06.

For `COc1ccccc1O` [Guaiacol] (20 µM), which growth is on record?
The growth was 1.02.

`OC[C@H]1O[C@@H](O[C@@H]2[C@@H](CO)OC(O)(CO)[C@H]2O)[C@H](O)[C@@H](O)[C@H]1O` (mixture of isomers) [Lactulose] (50 µM) was tested. Which growth did it give?
Its growth is 0.977.

Which growth does the source give for `CC(C)COC(=O)OCN1C(=O)CN(CCN2CC(=O)N(COC(=O)OCC(C)C)C(=O)C2)CC1=O` [Sobuzoxane] (20 µM) here?
The growth was 1.09.

For `NS(=O)(=O)c1cc2c(cc1C(F)(F)F)NC(Cc1ccccc1)NS2(=O)=O` (centres undefined) [Bendroflumethiazide] (20 µM), which growth is on record?
The growth was 1.05.

For `CCOC(=O)[C@H](CCc1ccccc1)N[C@H]1CCc2ccccc2N(CC(=O)O)C1=O` [Benazepril hydrochloride] (20 µM), which growth is on record?
Its growth is 1.02.

Which growth does the source give for `CC(=O)Oc1cc(C(C)C)c(OCCN(C)C)cc1C` [Moxisylyte hydrochoride] (20 µM) here?
Its growth is 1.22.

How did the growth turn out when `O=C1c2c(O)ccc(O)c2C(=O)c2c(NCCNCCO)ccc(NCCNCCO)c21` [Mitoxantrone dihydrochloride] (20 µM) was run?
The growth was 1.24.

`Nc1cccc2c1C(=O)N(C1CCC(=O)NC1=O)C2=O` (centres undefined) [Pomalidomide] (20 µM) was tested. Which growth did it give?
Its growth is 1.04.

How did the growth turn out when `CCCCOc1ccc(C(=O)CCN2CCCCC2)cc1` [Dyclonine hydrochloride] (20 µM) was run?
Its growth is 1.22.

Which growth does the source give for `OCC(O)CN1CCN(c2ccccc2)CC1` (centres undefined) [Dropropizine] (20 µM) here?
The growth was 1.1.

How did the growth turn out when `CN(C)CCC(c1ccc(Cl)cc1)c1ccccn1` (centres undefined) [Chlorpheniramine maleate] (20 µM) was run?
Its growth is 0.699.

`CNCC(O)c1ccc(OC(=O)C(C)(C)C)c(OC(=O)C(C)(C)C)c1` (centres undefined) [Dipivefrin hydrochloride] (20 µM) was tested. Which growth did it give?
The growth was 1.02.

For `CC(=O)O[C@H]1C[C@@]2(C)[C@@H](C[C@@H](O)[C@H]3[C@@]4(C)CC[C@@H](O)[C@@H](C)[C@@H]4CC[C@@]32C)/C1=C(\CCC=C(C)C)C(=O)O` [Fusidic acid sodium salt] (20 µM), which growth is on record?
Its growth is 0.122.

`CCOc1ccccc1OCC1CNCCO1` (centres undefined) [Viloxazine hydrochloride] (20 µM) was tested. Which growth did it give?
Its growth is 0.675.

Which growth does the source give for `OC[C@H]1O[C@@H](O[C@H]2[C@H](O)[C@@H](O)[C@H](O)O[C@@H]2CO)[C@H](O)[C@@H](O)[C@H]1O` [Lactose] (50 µM) here?
Its growth is 1.07.

Which growth does the source give for `CCC(=O)c1ccc(O)cc1` [Paroxypropione] (20 µM) here?
Its growth is 1.

Which growth does the source give for `CCOc1ccc2ccccc2c1C(=O)N[C@@H]1C(=O)N2[C@@H]1SC(C)(C)[C@@H]2C(=O)O` [Nafcillin sodium salt monohydrate] (20 µM) here?
Its growth is 0.
